Assay results published in PubChem BioAssay.
Activity calls are given as the source filed them. Cut-off read from the data, not from the text of the source: active = nuclear beta-catenin stimulation mostly above about 4.2% (no sharp cut-off); inactive = mostly below about 10%.

Test: Wnt pathway potentiators raising nuclear beta-catenin – imaging, WNT3A-conditioned medium, mouse C2C12, NPC library, primary screen (AID 1117326); note: reference of the scale not given here
Settings: at 10 µM, hits give high values

Nuclear beta-catenin stimulation, inactive:
CC(=O)N(CC(=O)N(C)C)c1ccccc1 -1.1%
CC(=O)CC/C=C(\C)CC/C=C(\C)CC/C=C(\C)CCC=C(C)C 2.6%
OCC=Cc1ccccc1 -2.6%
NC(=O)C(=O)N/N=C/c1ccc([N+](=O)[O-])o1 4.5%
CCOC(CN1CCN(CC(C)C(=O)c2ccccc2)CC1)c1ccccc1 (centres undefined) 2.2%
Nc1nnnn1-c1ccccc1 -0.2%
Nc1ccc(C(=O)Nc2ccccc2N)cc1 10.2%
CN1N=C(C(N)=O)CCC1=O 1.1%
C=CCNc1nc(NCC=C)nc(N2CCN(C(c3ccc(F)cc3)c3ccc(F)cc3)CC2)n1 0.3%
Nc1ccc(S(=O)(=O)Nc2ccccc2)cc1 1%
CN(C)CCN(Cc1ccsc1)c1ccccn1 -1.6%
NCc1ccccc1Sc1ccccc1CO 0.6%
CCCCCCCCCCCCCCCC[N+](C)(C)CC 13.3%
COc1cc(NS(=O)(=O)c2ccc(N)cc2)nc(C)n1 1.1%
C=Cc1c(C)c2cc3nc(cc4[nH]c(cc5nc(cc1[nH]2)C(C)=C5CCC(=O)O)c(CCC(=O)OC)c4C)[C@@]1(C)C3=CC=C(C(=O)OC)[C@@H]1C(=O)OC 16.7%
N[C@H]1CN(c2c(F)cc3c(=O)c(C(=O)O)cn(C4C[C@@H]4F)c3c2Cl)CC12CC2 (some centres undefined) 0.1%
NC(=O)NC1N=C([O][Al])NC1=O (centres undefined) 0.7%
Cc1cccc(C)c1NC(=O)CN1CCCC1 -0.4%
CC(=O)Nc1ccc(/C=N/NC(N)=S)cc1 0.3%
NCCNc1cccc2ccccc12 1.9%
O=c1[nH]c(=O)n([C@H]2O[C@H](CO)[C@@H](O)[C@@H]2O)cc1/C=C\Br 0.8%
O=C1NC(c2ccccc2)(c2ccccc2)C(=O)N1COP(=O)(O)O 1.6%
CCN(CC)CCSC(=O)C(c1ccccc1)c1ccccc1 7.2%
O=C(O)Cc1csc(-c2ccc(Cl)cc2)n1 -0.7%
COc1cc2nc(Cl)nc(N)c2cc1OC 0.1%
NC(=S)N=Nc1ccc(NN=C(N)N)cc1 1.9%
C[C@@H](O)[C@H](N)C(=O)O 0.7%
Cc1cnc(NS(=O)(=O)c2ccc(N)cc2)nc1 1.1%
CCCCCOc1ccc(C2SC(=O)NC2=O)cc1OCC (centres undefined) -0.1%
FC1(F)C(F)(F)C(F)(F)C2(F)C(F)(F)C(F)(F)C(F)(F)C(F)(F)C2(F)C1(F)F (centres undefined) -0.7%
CCCCC[C@H](O)C=C[C@H]1[C@H](O)CC(=O)[C@H]1CC=CCCCC(=O)O 0.5%
Cc1cc(N)c2cc(NC(=O)Nc3ccc4nc(C)cc(N)c4c3)ccc2n1 2.4%
CCCCC(O)/C=C(C)/C=C/C=C/C(=O)N1CCCC1=O (centres undefined) -1%
CC(C)(C)c1nnc(NS(=O)(=O)c2ccc(N)cc2)s1 0.1%
CC1(C)OC[C@@H](COC(=O)CCc2ccc(OC[C@@H](O)CNCCNC(=O)N3CCOCC3)cc2)O1 0.8%
CC(CCc1ccc2c(c1)OCO2)NN (centres undefined) 0.2%
CCCOc1ccc2c(c1)CC[C@@H]1[C@@H]2CC[C@]2(C)C(OC)CC[C@@H]12 (some centres undefined) 0.5%
CC/C=C(\C(=O)N[C@@H]1C(=O)N2C(C(=O)OCOC(=O)C(C)(C)C)=C(COC(N)=O)CS[C@H]12)c1csc(N)n1 -1%

Nuclear beta-catenin stimulation, active:
NC(N)=NN=C(/C=C/c1ccc([N+](=O)[O-])o1)/C=C/c1ccc([N+](=O)[O-])o1 -3%
